Experimental data published in ChEMBL document CHEMBL3988442, “University of Dundee, Small-Polar-MMV Screening Library” (2021).
For some of these results: Potency and affinity values are given separately.

How the values were obtained:
Set-up in all cases: scale not given: direction of the effect not stated beside the values
[1] = target: Protein translocase subunit SecA (Escherichia coli (strain K12)) (UniProt P10408); assay: Assay to Identify E. coli SecA ATPase Inhibitors; format: functional; settings: 30 µM
[2] = target: T1, Ubiquitin-activating enzyme e1, putative (Leishmania donovani (strain BPK282A1)) (UniProt E9BSI1); assay: Leishmania donovani Ubiquitin Activating Enzyme (LdE1); format: functional; settings: 30 µM
T1 sequence (whole entry): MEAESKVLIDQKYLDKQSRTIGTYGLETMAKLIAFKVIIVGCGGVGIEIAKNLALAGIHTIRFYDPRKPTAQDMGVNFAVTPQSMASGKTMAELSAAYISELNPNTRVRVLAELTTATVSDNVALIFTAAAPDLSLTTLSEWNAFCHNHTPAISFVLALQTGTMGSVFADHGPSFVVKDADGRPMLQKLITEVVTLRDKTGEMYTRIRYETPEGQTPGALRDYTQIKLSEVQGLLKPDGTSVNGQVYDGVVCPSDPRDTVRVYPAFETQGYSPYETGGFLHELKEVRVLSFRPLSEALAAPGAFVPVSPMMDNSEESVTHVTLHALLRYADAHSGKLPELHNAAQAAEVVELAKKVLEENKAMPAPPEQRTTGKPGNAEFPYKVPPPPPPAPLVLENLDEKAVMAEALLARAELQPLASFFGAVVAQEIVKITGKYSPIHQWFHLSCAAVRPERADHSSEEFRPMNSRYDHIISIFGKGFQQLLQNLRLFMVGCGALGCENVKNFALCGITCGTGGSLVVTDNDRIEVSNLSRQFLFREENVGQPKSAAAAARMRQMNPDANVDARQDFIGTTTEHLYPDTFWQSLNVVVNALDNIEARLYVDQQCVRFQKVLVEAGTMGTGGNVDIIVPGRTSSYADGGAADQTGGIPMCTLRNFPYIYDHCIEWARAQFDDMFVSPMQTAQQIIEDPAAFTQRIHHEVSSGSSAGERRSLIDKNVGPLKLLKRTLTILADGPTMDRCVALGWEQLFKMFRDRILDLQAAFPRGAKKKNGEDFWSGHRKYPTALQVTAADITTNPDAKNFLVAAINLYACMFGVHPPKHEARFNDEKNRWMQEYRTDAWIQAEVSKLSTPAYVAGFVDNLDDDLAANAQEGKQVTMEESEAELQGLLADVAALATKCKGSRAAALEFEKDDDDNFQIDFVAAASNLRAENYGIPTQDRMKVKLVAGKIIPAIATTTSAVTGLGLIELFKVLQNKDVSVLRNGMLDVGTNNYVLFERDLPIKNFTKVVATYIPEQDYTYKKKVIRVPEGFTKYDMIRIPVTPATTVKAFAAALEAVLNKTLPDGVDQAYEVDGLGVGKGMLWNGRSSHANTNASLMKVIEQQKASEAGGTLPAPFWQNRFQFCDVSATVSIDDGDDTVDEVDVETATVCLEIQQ

[3] = target: AMP-activated protein kinase, AMPK (Homo sapiens) (UniProt P54646+O43741+P54619+Q9UGJ0+Q9Y478+Q13131+Q9UGI9); assay: AMP-dependent Kinase enzyme assay. An in vitro enzyme assay that detects ADP turnover that is directly proportional to AMPK activity. This uses naive AMPK that is activated during the assay with MK-8722; format: functional; settings: 30 µM
[4] = target: Sialic acid-binding Ig-like lectin 9 (Homo sapiens) (UniProt Q9Y336); assay: Hs-Siglec9 ALPHAscreen SOP 20170721; settings: 10 µM
Trypanosoma cruzi = assay: Trypanosoma cruzi phosphomannomutase and mannose-1-phosphate guanylyltransferase assay; format: functional; settings: 10 µM
[5] = target: T2, Arginase-2, mitochondrial (Homo sapiens) (UniProt P78540); assay: in vitro enzyme assay to detect the production of urea directly proportional to the activity of Arginase II; format: functional; settings: 33.3 µM; further: in the data most compounds retested in dose-response had high values
T2 sequence (whole entry): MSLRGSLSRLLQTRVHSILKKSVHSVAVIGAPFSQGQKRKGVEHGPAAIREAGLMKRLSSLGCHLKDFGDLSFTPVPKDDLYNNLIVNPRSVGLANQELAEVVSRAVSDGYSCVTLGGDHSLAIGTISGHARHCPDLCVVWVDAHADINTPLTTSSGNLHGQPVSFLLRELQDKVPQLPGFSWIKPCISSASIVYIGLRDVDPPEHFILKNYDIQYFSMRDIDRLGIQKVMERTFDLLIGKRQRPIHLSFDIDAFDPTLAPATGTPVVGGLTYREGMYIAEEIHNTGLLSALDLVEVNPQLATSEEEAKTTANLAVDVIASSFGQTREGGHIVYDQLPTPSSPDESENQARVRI

[6] = target: T3, Proteasome subunit beta (Trypanosoma cruzi) (UniProt O96673); assay: Trypanosoma cruzi proteasome chymotrypsin-like activity (TcProtChymo) assay.; further: in the data most compounds retested in dose-response had high values; format: functional; settings: 9.37 µM
T3 sequence (whole entry): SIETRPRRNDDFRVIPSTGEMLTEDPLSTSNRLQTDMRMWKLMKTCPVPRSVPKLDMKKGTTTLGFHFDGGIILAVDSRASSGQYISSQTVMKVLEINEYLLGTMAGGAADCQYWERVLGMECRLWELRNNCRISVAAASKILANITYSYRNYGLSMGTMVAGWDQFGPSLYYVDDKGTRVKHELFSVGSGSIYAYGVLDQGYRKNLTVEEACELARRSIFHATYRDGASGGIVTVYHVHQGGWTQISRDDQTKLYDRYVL

Homo sapiens = species: Homo sapiens; assay: To identify inhibition of the IFN signalling (Jak-Stat) pathway via expression of an eGFP reporter gene under the control of an IFN-stimulated response element (ISRE) containing MxA promoter.; format: functional; settings: 30 µM
[7] = target: T4, Tyrosyl-tRNA synthetase, putative (Trypanosoma cruzi (strain CL Brener)) (UniProt Q4DSP6); assay: Trypanosoma cruzi tyrosyl tRNA synthetase (TcYRS) _High Tyrosine SOP; format: functional; settings: 30 µM; further: in the data most compounds retested in dose-response had high values
T4 sequence (whole entry): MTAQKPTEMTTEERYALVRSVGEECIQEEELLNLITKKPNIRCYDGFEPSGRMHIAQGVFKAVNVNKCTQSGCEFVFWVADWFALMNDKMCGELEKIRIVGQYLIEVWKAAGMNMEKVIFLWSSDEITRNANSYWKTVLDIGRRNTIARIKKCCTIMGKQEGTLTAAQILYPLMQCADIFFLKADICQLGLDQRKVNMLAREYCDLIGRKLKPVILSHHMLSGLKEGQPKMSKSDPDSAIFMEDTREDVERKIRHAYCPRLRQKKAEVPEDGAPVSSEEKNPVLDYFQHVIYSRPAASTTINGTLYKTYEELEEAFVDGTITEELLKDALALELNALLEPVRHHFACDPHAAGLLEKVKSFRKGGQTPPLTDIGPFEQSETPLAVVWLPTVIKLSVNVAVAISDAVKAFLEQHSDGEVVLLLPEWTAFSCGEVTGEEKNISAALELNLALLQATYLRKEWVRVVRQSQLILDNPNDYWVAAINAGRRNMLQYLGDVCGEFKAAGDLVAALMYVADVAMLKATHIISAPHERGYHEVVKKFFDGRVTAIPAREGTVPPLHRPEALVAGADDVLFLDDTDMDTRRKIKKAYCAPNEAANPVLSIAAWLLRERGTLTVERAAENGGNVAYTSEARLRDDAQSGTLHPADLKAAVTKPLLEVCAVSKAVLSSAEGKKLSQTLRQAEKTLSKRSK

[8] = target: T4, Tyrosyl-tRNA synthetase, putative (Trypanosoma cruzi (strain CL Brener)); assay: Trypanosoma cruzi tyrosyl tRNA synthetase (TcYRS) SOP; format: functional; settings: 30 µM
[9] = target: Chromo domain-containing protein 1 (Saccharomyces cerevisiae (strain ATCC 204508 / S288c) (Baker's yeast)) (UniProt P32657); assay: ScCHD-1 Enzyme Inhibition Assay; format: functional; settings: 30 µM; further: in the data most compounds retested in dose-response had high values
Chromo domain-containing protein 1 (Saccharomyces cerevisiae (strain ATCC 204508 / S288c) (Baker's yeast)), sequence (P32657 whole entry, the tested form may be a part): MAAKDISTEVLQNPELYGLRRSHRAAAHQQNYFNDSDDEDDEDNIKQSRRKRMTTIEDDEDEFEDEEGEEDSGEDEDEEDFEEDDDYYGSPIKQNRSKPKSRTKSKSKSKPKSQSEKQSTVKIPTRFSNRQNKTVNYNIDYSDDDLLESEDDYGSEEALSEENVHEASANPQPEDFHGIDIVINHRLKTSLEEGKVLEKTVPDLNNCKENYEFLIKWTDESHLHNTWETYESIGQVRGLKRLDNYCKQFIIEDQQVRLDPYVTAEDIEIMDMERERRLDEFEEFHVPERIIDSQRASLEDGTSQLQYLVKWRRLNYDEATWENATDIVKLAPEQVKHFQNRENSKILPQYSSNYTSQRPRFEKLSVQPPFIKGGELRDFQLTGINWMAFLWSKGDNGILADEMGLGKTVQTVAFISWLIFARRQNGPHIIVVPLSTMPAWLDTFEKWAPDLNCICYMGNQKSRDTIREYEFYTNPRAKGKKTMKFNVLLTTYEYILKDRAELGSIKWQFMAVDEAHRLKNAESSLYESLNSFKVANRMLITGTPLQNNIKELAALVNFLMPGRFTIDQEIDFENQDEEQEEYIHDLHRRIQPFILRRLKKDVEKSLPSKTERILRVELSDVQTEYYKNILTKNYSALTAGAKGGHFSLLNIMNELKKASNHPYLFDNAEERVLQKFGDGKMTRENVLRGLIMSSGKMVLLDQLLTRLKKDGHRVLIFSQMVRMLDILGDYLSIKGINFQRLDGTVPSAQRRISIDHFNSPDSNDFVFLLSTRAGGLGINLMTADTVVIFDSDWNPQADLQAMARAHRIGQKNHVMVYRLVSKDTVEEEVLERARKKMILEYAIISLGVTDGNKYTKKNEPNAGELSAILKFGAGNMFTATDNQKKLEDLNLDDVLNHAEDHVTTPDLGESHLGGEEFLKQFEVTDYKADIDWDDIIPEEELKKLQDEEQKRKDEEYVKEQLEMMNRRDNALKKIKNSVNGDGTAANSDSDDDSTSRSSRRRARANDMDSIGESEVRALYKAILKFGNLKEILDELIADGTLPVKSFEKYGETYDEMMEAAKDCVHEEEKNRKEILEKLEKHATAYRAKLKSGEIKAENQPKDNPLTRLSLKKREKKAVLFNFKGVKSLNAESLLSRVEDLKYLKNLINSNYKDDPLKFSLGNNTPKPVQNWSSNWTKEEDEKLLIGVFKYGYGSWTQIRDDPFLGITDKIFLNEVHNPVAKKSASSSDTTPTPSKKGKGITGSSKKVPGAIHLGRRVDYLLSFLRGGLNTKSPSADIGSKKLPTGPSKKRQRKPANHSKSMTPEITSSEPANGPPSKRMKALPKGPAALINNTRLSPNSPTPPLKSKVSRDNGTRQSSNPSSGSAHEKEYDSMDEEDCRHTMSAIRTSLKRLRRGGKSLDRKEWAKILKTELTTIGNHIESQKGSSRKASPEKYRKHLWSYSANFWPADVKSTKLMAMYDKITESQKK

Sialic acid-binding Ig-like lectin 9 (Homo sapiens), sequence (Q9Y336 whole entry): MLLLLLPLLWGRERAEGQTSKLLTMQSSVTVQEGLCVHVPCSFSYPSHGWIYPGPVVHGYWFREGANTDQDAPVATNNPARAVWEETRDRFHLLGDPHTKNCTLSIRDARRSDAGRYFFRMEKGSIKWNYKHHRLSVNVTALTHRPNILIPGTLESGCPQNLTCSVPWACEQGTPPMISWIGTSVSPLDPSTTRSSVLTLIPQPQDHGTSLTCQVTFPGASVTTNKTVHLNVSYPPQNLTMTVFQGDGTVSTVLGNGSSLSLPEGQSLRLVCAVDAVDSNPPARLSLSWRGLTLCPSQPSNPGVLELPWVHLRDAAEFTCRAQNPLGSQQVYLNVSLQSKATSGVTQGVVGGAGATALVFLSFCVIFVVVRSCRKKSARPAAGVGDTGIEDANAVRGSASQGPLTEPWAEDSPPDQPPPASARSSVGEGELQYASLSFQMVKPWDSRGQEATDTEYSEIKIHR
Protein translocase subunit SecA (Escherichia coli (strain K12)), sequence (P10408 whole entry): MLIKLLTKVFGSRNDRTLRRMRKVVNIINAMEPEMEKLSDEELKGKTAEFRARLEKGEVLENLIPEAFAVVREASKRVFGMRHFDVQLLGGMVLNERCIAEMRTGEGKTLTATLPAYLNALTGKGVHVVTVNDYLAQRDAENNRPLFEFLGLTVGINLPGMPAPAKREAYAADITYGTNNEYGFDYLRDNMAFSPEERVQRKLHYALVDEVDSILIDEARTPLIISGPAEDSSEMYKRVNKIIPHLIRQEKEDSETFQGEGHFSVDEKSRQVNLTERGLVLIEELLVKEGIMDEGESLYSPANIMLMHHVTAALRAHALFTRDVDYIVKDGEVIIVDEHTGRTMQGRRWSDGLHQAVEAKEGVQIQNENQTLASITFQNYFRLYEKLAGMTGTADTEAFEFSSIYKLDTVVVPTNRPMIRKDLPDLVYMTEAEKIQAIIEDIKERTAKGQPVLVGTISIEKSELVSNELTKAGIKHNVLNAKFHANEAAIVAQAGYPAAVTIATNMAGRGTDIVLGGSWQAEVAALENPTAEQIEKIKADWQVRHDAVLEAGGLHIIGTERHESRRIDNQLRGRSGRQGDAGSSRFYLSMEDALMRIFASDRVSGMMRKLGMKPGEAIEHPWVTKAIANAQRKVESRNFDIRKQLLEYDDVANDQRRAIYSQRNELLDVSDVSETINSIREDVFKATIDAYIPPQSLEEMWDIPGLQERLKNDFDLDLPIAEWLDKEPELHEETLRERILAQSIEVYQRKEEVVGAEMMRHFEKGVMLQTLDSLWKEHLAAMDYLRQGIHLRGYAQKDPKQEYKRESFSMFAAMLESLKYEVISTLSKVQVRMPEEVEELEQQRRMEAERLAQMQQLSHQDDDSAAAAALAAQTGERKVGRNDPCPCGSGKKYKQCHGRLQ

Structure (SMILES) | Percent Effect [1] | Percent Effect [2] | Percent Effect [3] | Percent Effect [4] | Percent Effect (Trypanosoma cruzi) | Percent Effect [5] | Percent Effect [6] | Percent Effect (Homo sapiens) | Percent Effect [7] | Percent Effect [8] | Percent Effect [9]
O=C(Cc1ccc2c(c1)OCCO2)N1CCCC(n2ccnc2)C1 (stereo not drawn) | -8.71% | 5.2% | -7.38% | -6.56% | 10.7% | -3.58% | 4.77% | 2.67% | 1.91% | 11.8% | -24.2%
CCOc1ncccc1NC(=O)c1sccc1C | -2.31% | -1.39% | 2.84% | -14.7% | -4.57% | 2.21% | 23.2% | -6.94% | 4.21% | 7.69% | 4%
Cc1nn(C)c(C)c1C1CCCN1CCCc1nc2ccccc2o1 (stereo not drawn) | -7.27% | 8.11% | -11.9% | 17.9% | 5.38% | -10% | 8.47% | 13.8% | 11.3% | 23.5% | -12.9%
CN(Cc1ccc(F)cc1)CC1(O)CCCN(CC(C)(C)C)C1=O (stereo not drawn) | -5.95% | -1.39% | -3.53% | -2.57% | 3.79% | 3.09% | -3.16% | 1.55% | -7.37% | -2.56% | 0.558%
Cc1cnn(C2CCCN(C(=O)c3cccc(Cn4ccnc4)c3)C2)c1 (stereo not drawn) | -1.7% | 13.9% | -5.85% | -7.26% | 2.36% | -4.09% | 17.3% | 25.8% | 1.04% | 10.1% | -30.4%
COc1ccccc1CN1CCC2(CC1)CC(Oc1ccccn1)CO2 (stereo not drawn) | -0.474% | 16% | -2.4% | -9.97% | 2.76% | 132% | 14.9% | -3.26% | 4.25% | 8.97% | -13.9%
Cc1ccccc1CN1CCC2(COCc3cnc(N(C)C)nc32)C1 (stereo not drawn) | -1.75% | 2.74% | -2.35% | 15.2% | 8.73% | -2% | 8.65% | 19.6% | 9.38% | 13.6% | -2.3%
Cc1oc(C)c(C(=O)N2CCCN(Cc3cscn3)CC2)c1C | -6.32% | 7.79% | 7.44% | -1.26% | -1.47% | -2.32% | -1.37% | 14.5% | 6.67% | 9.41% | -15.7%
